Calls of active or inactive are those of the source.
Experiments:
[1] = system: PRMT1 (protein arginine N-methyltransferase 1); assay: PRMT1 binders on small-molecule microarrays, primary screen, biochemical, small-molecule microarray, 635 nm fluorescence (AID 1088); settings: small-molecule microarray binding, higher = more signal;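 note: binding of Prmt1 protein to compounds spotted on small-molecule microarray slides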
[2] = yeast growth modulation, basal conditions, primary screen, YJM789 clinical isolate, OD600, 24 h (AID 1089);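 note: growth of clinical yeast isolate S. cerevisiae YJM 789 seeded 1000 cells per well; test concentration not given here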; settings: S. cerevisiae YJM789 growth, higher = more signal, called active from +8 up or from −8 down
[3] = fission yeast growth modulation, primary screen, strain 972, OD600, 24 h, no modulator (AID 1090);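 note: basal condition with compound alone and no growth modifier present; test concentration not given here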; settings: S. pombe 972 growth, higher = more signal, called active from +8 up or from −8 down
[4] = S. cerevisiae growth modulation with rapamycin, primary screen, strain BY4716, OD600, 96 h (AID 1091); settings: higher = more signal, called active from +8 up or from −8 down; note: test concentration not given here
[5] = target: Torsin-1A-interacting protein 2 (Homo sapiens) (UniProt Q8NFQ8); assay: LULL1 binders on small-molecule microarray, primary screen, cell lysate, human LULL1 lysate, 635/667 nm fluorescence (AID 1092); settings: hLULL1 lysate binding, 635 nm fluorescence, higher = more signal;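 note: probe is lysate of COS7 cells overexpressing human LULL1; score merges per-feature 667 nm fluorescence with signal-to-noise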
[6] = E. coli growth modulation, two-sided OD650, primary screen, E. coli filamentation project, strain DRC41, 24 h (AID 1093); settings: OD650, 24 h, higher = more signal, called active from +8 up or from −8 down;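 note: MC1000 strain lacking acrAB efflux and sulA so SOS filamentation is blocked; test concentration not given here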
[7] = small-molecule microarray binders of probe aLefty2, primary screen, biochemical, biotinylated probe, 635/667 nm fluorescence (AID 1094); settings: higher = more signal;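 note: score merges spot fluorescence near 667 nm with spot signal-to-noise ratio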
[8] = system: Noggin (protein binding on small-molecule microarray); assay: Noggin binders on small-molecule microarray, primary screen, biochemical, 635/667 nm fluorescence (AID 1095); settings: 635 nm fluorescence, higher = more signal;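 note: score merges 667 nm feature fluorescence with signal to noise over triplicate slides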
[9] = target: Neurogenic locus notch homolog protein 3 (Homo sapiens) (UniProt Q9UM47); assay: NOTCH3 binders on small-molecule microarray, primary screen, biochemical, 635/667 nm fluorescence (AID 1096); settings: NOTCH3 binding, 635 nm fluorescence, higher = more signal
[10] = small-molecule microarray binders of probe aEGFR, primary screen, biochemical, biotinylated probe, 635/667 nm fluorescence (AID 1097); settings: higher = more signal;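 note: probe is a biotinylated anti-EGFR antibody binding compounds printed on slides; score combines fluorescence near 667 nm and signal to noise of each spot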

Chain of Neurogenic locus notch homolog protein 3 (Homo sapiens) (Q9UM47 whole entry, looked up): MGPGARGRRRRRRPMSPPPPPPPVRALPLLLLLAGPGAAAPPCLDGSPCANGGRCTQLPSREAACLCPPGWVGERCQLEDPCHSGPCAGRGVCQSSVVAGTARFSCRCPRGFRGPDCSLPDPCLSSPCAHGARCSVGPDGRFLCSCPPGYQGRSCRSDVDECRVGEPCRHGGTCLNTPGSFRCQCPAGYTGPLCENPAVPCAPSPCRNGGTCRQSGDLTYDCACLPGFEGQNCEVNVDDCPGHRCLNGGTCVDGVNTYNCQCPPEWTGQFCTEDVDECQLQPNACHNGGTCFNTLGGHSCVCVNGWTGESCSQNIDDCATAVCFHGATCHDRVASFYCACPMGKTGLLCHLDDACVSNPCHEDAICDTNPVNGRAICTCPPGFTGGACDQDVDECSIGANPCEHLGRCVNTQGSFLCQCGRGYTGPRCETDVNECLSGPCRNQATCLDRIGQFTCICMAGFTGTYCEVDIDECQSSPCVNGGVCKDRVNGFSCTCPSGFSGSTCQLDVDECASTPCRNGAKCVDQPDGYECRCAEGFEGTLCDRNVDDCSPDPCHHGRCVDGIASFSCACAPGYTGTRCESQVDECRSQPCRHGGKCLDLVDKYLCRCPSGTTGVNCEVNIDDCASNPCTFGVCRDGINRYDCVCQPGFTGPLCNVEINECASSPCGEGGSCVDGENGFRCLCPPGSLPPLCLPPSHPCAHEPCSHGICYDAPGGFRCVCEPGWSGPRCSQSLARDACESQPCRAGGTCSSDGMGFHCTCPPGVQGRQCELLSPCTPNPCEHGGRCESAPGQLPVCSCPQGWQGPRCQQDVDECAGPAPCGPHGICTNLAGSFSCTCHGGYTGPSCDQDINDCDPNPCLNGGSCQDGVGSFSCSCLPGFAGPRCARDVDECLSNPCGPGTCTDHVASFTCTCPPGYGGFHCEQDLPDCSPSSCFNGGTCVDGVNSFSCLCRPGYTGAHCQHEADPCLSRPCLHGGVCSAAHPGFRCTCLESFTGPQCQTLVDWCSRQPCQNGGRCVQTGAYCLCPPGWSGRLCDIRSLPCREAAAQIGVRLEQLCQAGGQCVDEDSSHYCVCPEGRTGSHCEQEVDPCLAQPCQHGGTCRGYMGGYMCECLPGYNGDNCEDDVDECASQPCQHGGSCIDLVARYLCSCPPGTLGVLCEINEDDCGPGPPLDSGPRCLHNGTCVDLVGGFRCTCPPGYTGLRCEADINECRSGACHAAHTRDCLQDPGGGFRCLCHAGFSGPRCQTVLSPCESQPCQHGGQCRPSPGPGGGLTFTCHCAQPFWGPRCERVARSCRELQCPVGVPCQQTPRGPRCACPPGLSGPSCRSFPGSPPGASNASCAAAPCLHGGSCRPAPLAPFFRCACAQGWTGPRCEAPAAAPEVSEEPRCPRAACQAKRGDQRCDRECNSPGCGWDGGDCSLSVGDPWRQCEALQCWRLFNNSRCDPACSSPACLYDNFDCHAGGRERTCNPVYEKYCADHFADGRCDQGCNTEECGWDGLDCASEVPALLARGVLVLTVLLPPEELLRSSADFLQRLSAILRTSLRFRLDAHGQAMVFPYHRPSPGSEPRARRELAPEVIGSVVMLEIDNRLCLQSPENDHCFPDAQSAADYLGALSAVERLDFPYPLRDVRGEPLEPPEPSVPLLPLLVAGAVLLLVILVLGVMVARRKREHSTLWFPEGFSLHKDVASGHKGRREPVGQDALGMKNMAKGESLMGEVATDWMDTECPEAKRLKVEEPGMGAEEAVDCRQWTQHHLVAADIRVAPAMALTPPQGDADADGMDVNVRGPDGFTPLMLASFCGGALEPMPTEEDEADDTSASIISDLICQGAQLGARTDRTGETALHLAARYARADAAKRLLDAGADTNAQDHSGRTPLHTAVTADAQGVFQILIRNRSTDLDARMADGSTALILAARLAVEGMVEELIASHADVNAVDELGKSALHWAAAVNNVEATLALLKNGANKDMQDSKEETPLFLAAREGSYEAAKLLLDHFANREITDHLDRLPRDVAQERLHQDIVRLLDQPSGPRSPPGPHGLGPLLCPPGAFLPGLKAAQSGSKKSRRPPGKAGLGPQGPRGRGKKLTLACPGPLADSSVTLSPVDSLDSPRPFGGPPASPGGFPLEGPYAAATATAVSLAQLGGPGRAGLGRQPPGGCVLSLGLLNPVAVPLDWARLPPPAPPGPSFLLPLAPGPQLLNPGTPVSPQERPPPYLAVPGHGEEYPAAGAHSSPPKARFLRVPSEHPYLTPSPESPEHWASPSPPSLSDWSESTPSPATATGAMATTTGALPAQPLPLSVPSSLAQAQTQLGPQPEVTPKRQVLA
Chain of Torsin-1A-interacting protein 2 (Homo sapiens) (Q8NFQ8 whole entry, looked up): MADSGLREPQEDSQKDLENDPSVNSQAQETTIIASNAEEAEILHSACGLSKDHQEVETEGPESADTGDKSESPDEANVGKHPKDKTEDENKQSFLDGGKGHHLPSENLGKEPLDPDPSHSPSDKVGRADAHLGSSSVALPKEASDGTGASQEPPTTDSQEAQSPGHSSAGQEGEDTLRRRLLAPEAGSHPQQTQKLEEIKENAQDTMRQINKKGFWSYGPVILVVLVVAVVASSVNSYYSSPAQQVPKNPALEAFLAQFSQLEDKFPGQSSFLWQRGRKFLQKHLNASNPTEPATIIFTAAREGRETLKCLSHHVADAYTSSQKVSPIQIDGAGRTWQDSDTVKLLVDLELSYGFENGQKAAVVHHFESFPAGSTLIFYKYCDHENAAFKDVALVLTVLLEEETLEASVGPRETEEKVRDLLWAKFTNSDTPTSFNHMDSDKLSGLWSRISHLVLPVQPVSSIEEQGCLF

SMILES	composite z-score [1]	z-score [2]	z-score [3]	z-score [4]	composite z-score [5]	z-score [6]	composite z-score [7]	composite z-score [8]	composite z-score [9]	composite z-score [10]
O=C(NCc1ccccc1)[C@@H]1c2ccccc2C(=O)N(C2CCCCC2)[C@H]1c1ccc(CO)cc1	1.47	-0.406 (inactive)	-0.577 (inactive)	0.39 (inactive)	2.53	-0.175 (inactive)	-0.322	1.41	1.03	-0.352
O=C1O[C@@H](c2ccccc2)[C@@H](c2ccccc2)N2[C@@H](c3ccc(O)cc3)[C@]3(C(=O)Nc4ccccc43)[C@@H](C(=O)NC[C@H](O)c3ccccc3)[C@H]12	0.867	0.3 (inactive)	0.572 (inactive)	1.49 (inactive)	2.02	1.76 (inactive)	-0.12	0.753	0.0385	-0.112
Cc1ccc([C@H]2C(C(=O)O)=C[C@@H](C(C)C)N2S(=O)(=O)c2ccc(C)cc2)cc1	0.425	-0.763 (inactive)	0.0459 (inactive)	-0.128 (inactive)	3.51	-0.678 (inactive)	-0.0598	-0.0681	0.412	-0.0457
O=C1O[C@H](c2ccccc2)[C@H](c2ccccc2)N2[C@H]1[C@@H](C(=O)NC[C@H](O)c1ccccc1)[C@]1(C(=O)Nc3ccc(C#CC4=CCCCC4)cc31)[C@H]2c1ccc(O)cc1	1.55	0.896 (inactive)	0.543 (inactive)	1.62 (inactive)	2.59	2 (inactive)	-0.0766	1.61	1.08	0.272
O=C(NCC(F)(F)F)[C@@H]1c2ccccc2C(=O)N(Cc2ccccc2)[C@H]1c1ccc(CO)cc1	1.04	-0.526 (inactive)	0.0532 (inactive)	0.13 (inactive)	2.35	0.544 (inactive)	-0.0192	-1.34	-0.612	-0.194
COCCOC(=O)N1C(=O)[C@@]2(c3cc(C#Cc4ccc(OC)cc4)ccc31)[C@H](C(N)=O)[C@H]1C(=O)O[C@H](c3ccccc3)[C@H](c3ccccc3)N1[C@@H]2c1ccc(O)cc1	-1.57	-0.613 (inactive)	-0.0532 (inactive)	0.333 (inactive)	-0.839	1.84 (inactive)	-0.264	-2.13	-1.35	-0.627
C=C(CCCC)C(=O)CC[C@@H](OC(=O)c1ccccc1-c1ccccc1C(=O)O)c1ccc(CO)o1	1.56	-0.516 (inactive)	-0.0561 (inactive)	-0.667 (inactive)	0.779	0.122 (inactive)	0.0202	1.24	0.534	0.0068
O=C(NCCN1CCOCC1)[C@@H]1c2ccccc2C(=O)N(Cc2cc(F)cc(C(F)(F)F)c2)[C@H]1c1ccc(CO)cc1	1.54	-0.718 (inactive)	-0.447 (inactive)	-0.405 (inactive)	3.05	-0.356 (inactive)	-0.22	0.935	0.58	-0.149
CC(=O)n1cc(C(O)C2C=CC3C(=O)N(c4ccccc4)C(=O)C3N2Nc2ccc(C#N)cc2)c2ccccc21 (stereo not given)	1.33	-0.589 (inactive)	1.09 (inactive)	1.85 (inactive)	3.4	-0.795 (inactive)	0.401	-0.244	0.48	-0.0804
C#C[C@H](O[Si](C#CCCCCCC)(C(C)C)C(C)C)c1ccccc1	0.631	0.0821 (inactive)	0.384 (inactive)	-0.653 (inactive)	0.432	0.411 (inactive)	-0.114	0.186	0.13	-0.171
CCCC[C@@H]1C[C@H]1[C@@H](NC(=O)c1ccccc1)c1ccccc1	-0.352	0.588 (inactive)	1.02 (inactive)	1.54 (inactive)	0.981	-0.404 (inactive)	0.302	0.226	0.571	0.104
CN1C(=O)C2C=CC(C(O)c3ccc(Br)cc3)N(Nc3ccccc3)C2C1=O (stereo not given)	-0.897	0.947 (inactive)	-0.0449 (inactive)	0.878 (inactive)	1.27	-0.54 (inactive)	0.296	-1.48	-1.17	-0.0594
O=C(N1CCCCC1)[C@]1(CCS(=O)(=O)c2ccccc2)N=C(c2ccc(OCCCO)cc2)O[C@@H]1c1ccccc1	1.56	-0.503 (inactive)	-0.282 (inactive)	5.25 (inactive)	2.4	-0.643 (inactive)	0.568	0.115	1.11	0.244
CC(C)(C)OC(=O)CC[C@@]1(C(=O)NCC(O)CO)N=C(c2ccc(OCCCO)cc2)O[C@@H]1c1ccccc1 (stereo not given in full)	1.46	0.531 (inactive)	0.18 (inactive)	0.375 (inactive)	3.77	-0.103 (inactive)	0.0689	-0.364	0.356	-0.071
O=C1O[C@H](c2ccccc2)[C@H](c2ccccc2)N2[C@H]1[C@@H](C(=O)N1CCCCCCC1)[C@]1(C(=O)Nc3ccc(C#CC4=CCCCC4)cc31)[C@H]2c1ccc(O)cc1	1.56	-0.177 (inactive)	0.218 (inactive)	0.791 (inactive)	5.19	1.26 (inactive)	1.91	2.3	1.02	1.47

— PubChem BioAssay
